Measured values as given in the supplement of paper PMC3334620.
Whole data set: some 33,000 sequences, median “E-score (-0.5 to 0.5)” near -0.015, cut for the highest 2% near 0.3. The sample holds the highest values, similar sequences and a random draw of the others, so the mix is not that of the screen.

What follows are sequences tested against T1, Abf1 (UniProt P14164) (assay: PBM E-score (8-mer binding enrichment) (E-score (-0.5 to 0.5)); higher = stronger / more preferred TF binding). Details: protein concentration: 200 nM; construct: GST-full length.
T1 sequence: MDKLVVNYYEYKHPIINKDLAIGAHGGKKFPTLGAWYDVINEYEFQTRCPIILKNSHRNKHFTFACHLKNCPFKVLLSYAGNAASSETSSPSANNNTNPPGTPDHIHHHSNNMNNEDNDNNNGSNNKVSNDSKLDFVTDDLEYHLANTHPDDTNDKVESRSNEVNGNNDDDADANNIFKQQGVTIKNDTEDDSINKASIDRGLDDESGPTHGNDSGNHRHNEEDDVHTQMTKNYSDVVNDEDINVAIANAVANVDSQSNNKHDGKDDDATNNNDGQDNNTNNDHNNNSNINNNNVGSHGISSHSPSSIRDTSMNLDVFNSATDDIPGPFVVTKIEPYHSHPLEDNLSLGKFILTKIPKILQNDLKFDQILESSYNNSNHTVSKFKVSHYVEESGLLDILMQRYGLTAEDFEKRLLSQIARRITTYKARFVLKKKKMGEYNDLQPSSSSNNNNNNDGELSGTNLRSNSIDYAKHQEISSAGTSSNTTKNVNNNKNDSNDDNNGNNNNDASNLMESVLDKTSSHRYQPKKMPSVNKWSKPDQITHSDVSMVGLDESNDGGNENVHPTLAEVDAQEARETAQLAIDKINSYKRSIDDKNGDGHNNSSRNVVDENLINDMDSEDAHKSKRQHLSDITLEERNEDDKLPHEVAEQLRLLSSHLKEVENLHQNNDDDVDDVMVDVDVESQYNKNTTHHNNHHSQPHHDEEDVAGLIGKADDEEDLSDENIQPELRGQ
Method: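 Universal 'all 10-mer' protein binding microarrays (Agilent AMADID 015681) probed with GST-tagged S. cerevisiae TFs (full-length or DBD) made by in vitro transcription/translation (PURExpress), about 100-200 nM. Bound TF was detected with fluorescent anti-GST. Each ungapped 8-mer (which stands for itself and its reverse complement) is scored by the PBM enrichment score (E-score), a modified Wilcoxon-Mann-Whitney statistic from -0.5 to +0.5, computed with the Universal PBM Analysis Suite. Scale: above 0.35 generally sequence-specific binding.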

Sequence | PBM E-score
ATTGATCA | 0.267
ATCACTTA | 0.355
GTCGCGAC | 0.32
AACACTCC | -0.121
CCGATCCG | -0.0938
GTGGTATA | -0.0621
AATGATCT | 0.324
GCACGACA | 0.338
ATACATTC | 0.0799
CGATATCA | 0.363
CATCACGA | 0.0436
GCGTACAC | 0.0451
CCTTCGTA | 0.292
CGGTGATA | 0.334
TGCGACAA | 0.0936
GCGCCGTA | 0.291
TCCGACCA | -0.143
AGTCACTA | 0.315
CCTCACTC | 0.0309
ATATGATG | 0.191
ACACGACC | -0.00503
AGACGAAC | 0.24
CGTCATAC | 0.316
TAACGAGA | 0.295
GGTCTTTA | 0.0661

Sequence | PBM E-score
TCGGCGAA | 0.00757
TAGGCCGA | -0.106
ACATCAGT | -0.0164
CTGTACGA | 0.383
CTGATATC | 0.0641
ACGAAGTG | 0.301
GCACTATA | 0.017
ACTGTCAT | 0.0825
ACTTGAAT | 0.0842
AGCACTTC | 0.0874
ATAATAGC | 0.0936
CGCCGTCC | 0.308
GTACGAAC | 0.418
AGGGGACA | -0.0441
TATACGAA | 0.368
AATAGTGA | 0.358
GACATCAC | 0.352
ACGAACGA | 0.314
AGGGTGAG | -0.102
CACCGTAA | 0.101
GTCGTGTA | 0.239
CTCAATGA | 0.0427
CCCGTACG | 0.348
CCGCACGA | 0.376
GAGCTGCC | -0.0575

Sequence | PBM E-score
CATCCTCC | -0.127
ATTTAGCA | 0.193
TGATAAAA | 0.337
GATAGCCA | -0.0722
GGACGACC | 0.0608
AGTATAAA | 0.252
CTGAATCA | -0.0743
GCACGACC | 0.0772
TCAGGCGA | 0.0781
AGAGTGAG | 0.0964
ATCGTAGA | 0.28
CGATCACG | 0.298
AGGCGGAT | -0.0114
GGACCGCA | -0.155
CGTACGGA | 0.355
CGTAGAAA | 0.318
CCCCAACG | -0.0545
GCTCGTAA | 0.118
ATCAGGAC | 0.103
GAATGACA | 0.311
CACGAACA | 0.186
GCAGGGAC | -0.131
AAACTCGC | -0.0402
CGTACAAA | 0.408
CCTAAATC | 0.154

Sequence | PBM E-score
TGGGGCAA | -0.281
TCTTCTCA | 0.0808
CTACGGTA | 0.138
GGGATATA | -0.045
ATCACGGA | 0.246
AGTACGGA | 0.118
ATGTCATA | 0.176
GAACGAAC | 0.121
GCACGATA | 0.355
ATCGCAGC | -0.0387
CTATACGC | -0.0573
ACGATGGG | -0.08
CCTGGCGA | -0.127
AGGTATGC | 0.0905
ACGACTAG | 0.0858
CACGGCTA | 0.307
CACATCAC | 0.244
AACGACAG | 0.196
CAGAATTC | 0.0421
ATTCTGTG | 0.00625
ATTGTCAA | -0.0577
AGTTTATA | 0.0788
AAAATGGC | 0.0419
TGGTGGAA | -0.0333
CCTGATAA | 0.1

Sequence | PBM E-score
TACAACCA | -0.0973
CAGATCAC | 0.284
CTTACGAC | 0.103
CGTATACG | 0.195
GTACGATA | 0.259
CGCGGGAC | -0.172
AGTTCGTA | 0.264
GCGCGCGC | 0.197
AGGATATC | 0.24
TACGAACA | 0.351
GCGGTTTA | -0.161
CTTAGGGC | -0.183
CGTACACG | 0.245
GATAGGAC | -0.123
ACAGTTGA | -0.00384
CCGGAGCA | -0.291
CTAACGAC | 0.263
AGGTTAAG | -0.128
CATGCTAA | 0.0181
GTATGACA | 0.176
ATCATTAA | 0.307
ACGTATAA | 0.304
GGTACGAC | 0.185
GAGATCGC | 0.164
GGCTGCGA | -0.0617

Sequence | PBM E-score
GATGACGA | 0.265
ACCGTACA | 0.327
TTCCGAAA | 0.104
GGCCCTTA | -0.233
ACTCGTAG | 0.16
GTGGTGTA | -0.0517
ACAGTCGC | -0.0877
TCAAACAA | -0.127
GGGTTTGA | 0.121
ACATCATG | 0.24
GGTGACAA | 0.423
CTGACAAC | -0.0598
CCGTGTGA | 0.301
ACGGCGAA | 0.343
AGACGACG | 0.235
ATGATCAC | 0.335
AGTAGAAA | 0.168
AAGTGATC | 0.41
TACACCCA | -0.015
TCGTATCA | 0.331
AACCGGTT | 0.0655
AATCTGCA | -0.185
CGATATTA | 0.326
ATTATGGG | 0.00349
GTTACGAA | 0.208

Sequence | PBM E-score
ACTGGTCT | -0.176
CGGCGTTC | -0.0709
CCTTACAC | -0.0587
AAATATGA | 0.0696
GTTCTGTA | -0.0186
GAGCAAGC | -0.0234
CCGGATGA | -0.024
CCTTAAGC | -0.123
CATCACTC | 0.385
ATCGGGTC | -0.0582
GCCATGAA | -0.0667
ACCGTACT | 0.286
AGGTGTCA | -0.0121
CCGACAAA | -0.0368
GGCTCGAC | -0.0785
CCACTGGC | -0.107
CTCCCCAC | -0.0818
AAGACAAT | 0.138
AGGCTCTG | -0.089
CAGACGAA | 0.324
CAGCTTTC | -0.00915
AAAATGAG | 0.0916
GGAGCCCC | -0.293
GCGTGTCA | 0.0814
AATCGTGC | 0.311

Sequence | PBM E-score
CGACGACG | 0.177
GCACGTCA | 0.0421
ACAGATTG | -0.0933
ATGACCCC | -0.103
CCGCGACA | 0.154
ACGTACGC | 0.114
GCAAAAAC | 0.0419
GATCGCGC | 0.121
ATTTTACG | 0.322
CGTCGTAG | 0.192
CTAGGGCA | -0.273
CTGATTTA | 0.0199
ACGACAGA | 0.308
AATACGAC | 0.278
GCCGTATA | 0.379
GCGATATA | 0.368
GCTCACTA | 0.0163
AATCGCGA | 0.176
ACAGGTCA | -0.0348
CGACGACC | 0.243
CAACCGCA | -0.0837
AAGGTTTC | -0.0855
GTAAGTGA | 0.208
CAATATTA | 0.271
AAAATGAA | 0.056

Sequence | PBM E-score
ACGATCAT | 0.222
GATCGCCC | 0.0433
CGAATTCC | -0.0103
AAATGGAC | 0.0432
ACCGTGCA | 0.315
CTCGCGAC | 0.238
GCTCCTGA | -0.23
CCGACATC | 0.218
CTATGATA | 0.143
ACTCTATA | 0.145
ACATCTAA | -0.0374
CACTGATA | -0.056
CACTAATA | 0.255
CCATTTAG | -0.118
GGAGATGA | 0.16
GCGACAAA | 0.215
GATATCGC | 0.341
ATATCATG | 0.297
GATCGTCA | 0.277
GTACTGCA | -0.101
ACGATACG | 0.334
ACCCCTAC | -0.271
